19 molecules from PubChem BioAssay (EPA / NIEHS) can be followed below.

Read-out in assay [1]: Transforming Growth Factor (TGFB1), TGFB1 (gene 7040)
Briefly: LTEA_HepaRG_TGFB1: Life Technologies and Expression Analysis (LTEA) Assay for Transforming Growth Factor (TGFB1) Transporter using HepaRG (AID 2283533). As to conditions: mRNA level, 48 h; actives raise or lower the signal. Summed up:
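Eight-point concentration-response (max 100 uM, half-log) in HepaRG under serum-free induction conditions, 48 h. TGFB1 mRNA by qRT-PCR, housekeeping-normalized.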

Read-out in the next assay: TIMP1, TIMP1 (gene 7076)
Briefly: LTEA_HepaRG_TIMP1: Life Technologies and Expression Analysis (LTEA) Assay for TIMP1 using HepaRG (AID 2283534). As to conditions: mRNA level, 48 h; actives raise or lower the signal. Summed up:
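TIMP1 induction or repression in HepaRG cells after 48 h chemical exposure (eight concentrations, highest 100 uM), assessed by normalized qRT-PCR with bidirectional fitting to DMSO controls.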

Read-out in assay [2]: Tumor necrosis factor receptor 1 (TNFRSF1A), TNFRSF1A (gene 7132)
The assay can be described thus: LTEA_HepaRG_TNFRSF1A: Life Technologies and Expression Analysis (LTEA) Assay for Tumor necrosis factor receptor 1 (TNFRSF1A) using HepaRG (AID 2283535). As to conditions: mRNA level, 48 h; actives raise or lower the signal. In a few lines: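 Assay uses 48 h chemical treatment of differentiated HepaRG monolayers, tested in duplicate at eight concentrations from 100 uM downward in 0.5% DMSO. mRNA is normalized to ACTB, GAPDH and POLR2A, with induction or suppression fitted relative to vehicle.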

Read-out in assay [3]: Thyroid Hormone Responsive (THRSP), THRSP (gene 7069)
Briefly: LTEA_HepaRG_THRSP: Life Technologies and Expression Analysis (LTEA) Assay for Thyroid Hormone Responsive (THRSP) using HepaRG (AID 2283536). The note with it: mRNA level, 48 h; actives raise or lower the signal. Summed up: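 Differentiated HepaRG cells treated 48 h in serum-free induction medium with 8 half-log concentrations up to 100 uM (0.5% DMSO), duplicates. THRSP mRNA by TaqMan qRT-PCR normalised to ACTB, GAPDH, POLR2A; bidirectional fit versus DMSO.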

Read-out in assay [4]: Cellular tumor antigen p53 (Homo sapiens) (UniProt P04637)
The assay can be described thus: LTEA_HepaRG_TP53: Life Technologies and Expression Analysis (LTEA) Assay for Tumor Protein P53 (TP53) using HepaRG (AID 2283537). The note with it: mRNA level, 48 h; actives raise or lower the signal. Summed up: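 Differentiated HepaRG cells in serum-free induction medium exposed 48 h in duplicate to 8 half-log concentrations, top 100 uM, 0.5% DMSO. TP53 mRNA by TaqMan qRT-PCR (Fluidigm), normalized to ACTB, GAPDH, POLR2A; fitted bidirectionally versus DMSO.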

Read-out in assay [5]: UDP glucuronosyltransferase (UGT1A1), UGT1A1 (gene 54658)
Briefly: LTEA_HepaRG_UGT1A1: Life Technologies and Expression Analysis (LTEA) Assay for UDP glucuronosyltransferase (UGT1A1) using HepaRG (AID 2283538). As to conditions: mRNA level, 48 h; actives raise or lower the signal. In a few lines:
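HepaRG cells, 0.5% DMSO vehicle, 48 h exposure in serum-free induction medium to 8-point half-log series topping at 100 uM, in duplicate. UGT1A1 mRNA by Fluidigm qRT-PCR, normalized to ACTB/GAPDH/POLR2A; bidirectional fit versus DMSO.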

Read-out in assay [6]: UDP glucuronosyltransferase (UGT1A6), UGT1A6 (gene 54578)
The assay can be described thus: LTEA_HepaRG_UGT1A6: Life Technologies and Expression Analysis (LTEA) Assay for UDP glucuronosyltransferase (UGT1A6) using HepaRG (AID 2283539). The note with it: mRNA level, 48 h; actives raise or lower the signal. In a few lines: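 Measures mRNA change in HepaRG hepatic cells exposed 48 h to chemicals (eight-point, maximum 100 uM, 0.5% DMSO vehicle) in serum-free induction medium. Expression normalized to endogenous controls; DMSO served as negative control and baseline.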

Read-out in assay [7]: X-box binding protein 1 (XBP1), XBP1 (gene 7494)
The assay can be described thus: LTEA_HepaRG_XBP1: Life Technologies and Expression Analysis (LTEA) Assay for X-box binding protein 1 (XBP1) using HepaRG (AID 2283540). As to conditions: mRNA level, 48 h; actives raise or lower the signal. Summed up: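 Eight concentrations (half-log, highest 100 uM, 0.5% DMSO) tested in duplicate on HepaRG cells over 48 h in serum-free induction medium; qRT-PCR of XBP1 normalised to ACTB, GAPDH, POLR2A.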

Assay [8] in a line: LTEA_HepaRG_LDH_cytotoxicity: Cytotoxicity Assessment in the Life Technologies and Expression Analysis (LTEA) Assay (AID 2283563; active means hit-call score of the fitted dose curve at least 0.9, where 1 is the maximum;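 on AC50: LDH activity released into spent culture medium as a marker of cell death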). In a few lines: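 Spent-medium LDH after 48 h chemical exposure of HepaRG cells in serum-free induction medium; eight concentrations, half-log dilutions from 100 uM, duplicate wells, fitted upward relative to 0.5% DMSO.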
The nature of assay [9]: ATG_XTT_Cytotoxicity: Cytotoxicity Assessment in the Attagene TRANS-FACTORIAL HepG2 Assay (AID 2283584; active means hit-call score of the fitted dose curve at least 0.9, where 1 is the maximum). In a few lines: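 24 h chemical exposure of reporter-transfected HepG2; XTT signal loss vs DMSO indicates cytotoxicity.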

Inconclusive results are not listed. Active and inactive are the calls of the source. How the source made its calls, unless noted: active means hit-call score of the fitted dose curve at least 0.9, where 1 is the maximum; inactive means score below 0.9.

Chain of Cellular tumor antigen p53 (Homo sapiens) (P04637 whole entry, looked up): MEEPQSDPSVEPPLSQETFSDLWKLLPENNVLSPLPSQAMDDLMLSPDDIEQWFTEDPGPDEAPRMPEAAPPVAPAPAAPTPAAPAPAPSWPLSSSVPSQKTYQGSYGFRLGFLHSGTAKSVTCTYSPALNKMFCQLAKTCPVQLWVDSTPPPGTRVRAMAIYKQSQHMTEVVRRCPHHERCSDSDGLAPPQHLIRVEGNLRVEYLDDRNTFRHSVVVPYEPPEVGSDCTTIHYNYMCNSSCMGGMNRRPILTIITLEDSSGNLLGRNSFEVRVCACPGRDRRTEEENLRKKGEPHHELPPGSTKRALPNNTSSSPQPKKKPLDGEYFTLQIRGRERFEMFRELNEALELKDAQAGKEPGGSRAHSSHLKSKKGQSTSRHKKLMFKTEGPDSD

On to `Cc1ccc(N)c(N)c1`, for which the outcome was “inactive” in [1]; “inactive” in the assay with TIMP1, TIMP1 (gene 7076); “inactive” in [2]; “inactive” in [3]; “inactive” in assay [4]; “inactive” in assay [6]. The outcome in [7] and in [8] was inactive. In addition, the AC50 in assay [5] was 50 µM (active).
In the case of `CCC12COCN1COC2`, the outcome is “inactive” in [1]; “inactive” with TIMP1, TIMP1 (gene 7076); “inactive” in assay [2]; “inactive” in assay [3]; “inactive” in [4]; “inactive” in [5]. Further, the molecule was classed as inactive in assay [6], in assay [7] and in [8].
As to `Nc1ccc(N=Nc2ccccc2)cc1`, the AC50 was 13.1 µM (active) in assay [1]; 50 µM (active) with TIMP1, TIMP1 (gene 7076); 23.4 µM (active) in [2]; 11.4 µM (active) in [3]; 19.8 µM (active) in assay [6]; 16.8 µM (active) in [7]. Further, in assay [8], the AC50 was 11.9 µM (active). The molecule was called inactive in assay [4].
As for `Nc1cc(Cl)cc(C(=O)O)c1Cl`, the outcome was “inactive” in assay [1]; “inactive” with TIMP1, TIMP1 (gene 7076); “inactive” in [2]; “inactive” in [3]; “inactive” in [4]; “inactive” in assay [6]. The outcome in assay [7], in [8] and in assay [9] was inactive.
For the molecule `Cc1ccc(N)cc1`, the outcome in assay [1] was “inactive”; with TIMP1, TIMP1 (gene 7076), “inactive”; in [2] it was “inactive”; in assay [3], “inactive”; in [4] it was “inactive”; in [6], “inactive”. The result in assay [7] and in [8] was inactive.
Take `Nc1ccc([N+](=O)[O-])cc1`: the outcome was “inactive” in assay [1]; “inactive” in the assay with TIMP1, TIMP1 (gene 7076); “inactive” in assay [2]; “inactive” in assay [3]; “inactive” in assay [4]; “inactive” in assay [5]. Moreover, the molecule was called inactive in assay [6], in assay [7], in assay [8] and in assay [9].
For the molecule `CC(C)(C)C(O)(CCc1ccc(Cl)cc1)Cn1cncn1` (stereo unspecified), the AC50 is 50 µM (active) in [1]; 12.7 µM (active) in [3]; 71.9 µM (active) in assay [4]; 1.32 µM (active) in assay [5]; 72 µM (active) in [8]. In addition, the outcome with TIMP1, TIMP1 (gene 7076) is “inactive”; in assay [2], “inactive”; in [6], “inactive”; in [7], “inactive”; in [9], “inactive”.
With `CN(C)c1ccccc1`, the outcome is “inactive” in assay [1]; “inactive” with TIMP1, TIMP1 (gene 7076); “inactive” in [2]; “inactive” in assay [3]; “inactive” in assay [4]; “inactive” in assay [5]. Moreover, the result in assay [6], in assay [7], in assay [8] and in assay [9] was inactive.
`Nc1ccc(Cl)cc1N`: the AC50 in assay [1] is 12.9 µM (active); in assay [2], 50 µM (active); in assay [3], 19.3 µM (active); in [4] it was 12.4 µM (active); in [5] it was 37.8 µM (active); in assay [6], 54.9 µM (active). Also, the AC50 was 21 µM (active) in [7] and 35.2 µM (active) in assay [8]. In addition, the outcome with TIMP1, TIMP1 (gene 7076) was “inactive”; in [9], “inactive”.
Take `Clc1ccc(Cl)c(Cl)c1`: the outcome in assay [1] was “inactive”; with TIMP1, TIMP1 (gene 7076) it was “inactive”; in [3], “inactive”; in assay [4], “inactive”; in assay [7], “inactive”; in [8], “inactive”. Moreover, the molecule was called inactive in assay [9]. Further, the AC50 is 50 µM (active) in assay [2] and 9.92 µM (active) in assay [6].
On to `CS(=O)(=O)NC(=O)c1cc(Oc2ccc(C(F)(F)F)cc2Cl)ccc1[N+](=O)[O-]`, for which the outcome in assay [1] was “inactive”; with TIMP1, TIMP1 (gene 7076) it was “inactive”; in [2], “inactive”; in assay [3], “inactive”; in assay [4] it was “inactive”; in [6] it was “inactive”. In addition, the molecule was classed as inactive in [7], in assay [8] and in [9]. Also, in assay [5], the AC50 is 3.32 µM (active).
`CC(C)(C)OOC(C)(C)CCC(C)(C)OOC(C)(C)C`: the outcome was “inactive” in [1]; “inactive” in the assay with TIMP1, TIMP1 (gene 7076); “inactive” in assay [2]; “inactive” in assay [3]; “inactive” in [4]; “inactive” in assay [5]. In addition, the molecule was called inactive in [6], in assay [7], in assay [8] and in assay [9].
As to `CCN(CC)CCO`, the outcome in assay [1] is “inactive”; with TIMP1, TIMP1 (gene 7076), “inactive”; in [2], “inactive”; in assay [3], “inactive”; in [4], “inactive”; in [6], “inactive”. Besides, the call in assay [7], in assay [8] and in assay [9] was inactive.
Consider `CN(C)[C@@H]1C(=O)C(C(N)=O)=C(O)[C@@]2(O)C(=O)C3=C(O)c4c(O)cccc4[C@@](C)(O)[C@H]3C[C@@H]12`, for which the outcome in [1] is “inactive”; in the assay with TIMP1, TIMP1 (gene 7076), “inactive”; in [2] it was “inactive”; in assay [3], “inactive”; in [4], “inactive”; in assay [5], “inactive”. For the same molecule, the molecule was called inactive in assay [6], in assay [7] and in assay [8].
Turning to `ClCCOCCCl`, the outcome in assay [1] is “inactive”; in the assay with TIMP1, TIMP1 (gene 7076), “inactive”; in assay [2], “inactive”; in assay [3], “inactive”; in [4] it was “inactive”; in assay [6] it was “inactive”. Also, the call in [7], in assay [8] and in [9] was inactive.
Take `Clc1ccc(C(c2ccc(Cl)cc2)C(Cl)(Cl)Cl)cc1`: the outcome in assay [1] is “inactive”; in the assay with TIMP1, TIMP1 (gene 7076) it was “inactive”; in [2], “inactive”; in assay [4], “inactive”; in [6], “inactive”; in assay [7] it was “inactive”. Also, the molecule was called inactive in [9]. The AC50 was 68.1 µM (active) in assay [3], 2.03 µM (active) in [5] and 72.3 µM (active) in assay [8].
Consider `O=C(Oc1ccc(Br)cc1)N1CCN2CCC1CC2`, for which the outcome in [1] is “inactive”; with TIMP1, TIMP1 (gene 7076), “inactive”; in assay [2] it was “inactive”; in assay [4] it was “inactive”; in [5] it was “inactive”; in assay [6], “inactive”. Besides, in assay [7], the molecule was called inactive. Further, in assay [3], the AC50 was 34.8 µM (active).
On to `O=[N+]([O-])c1ccc(Oc2ccc(Cl)cc2Cl)cc1`, for which the outcome in assay [1] was “inactive”; with TIMP1, TIMP1 (gene 7076), “inactive”; in assay [2] it was “inactive”; in assay [3], “inactive”; in assay [4], “inactive”; in assay [6], “inactive”. The result in [7] and in assay [9] was inactive. Further, the AC50 in [8] is 73.8 µM (active).
On to `CCCSC(=O)N(CCC)CCC`, for which the outcome in [1] is “inactive”; with TIMP1, TIMP1 (gene 7076), “inactive”; in assay [2], “inactive”; in assay [3], “inactive”; in assay [4], “inactive”; in assay [5] it was “inactive”. Moreover, the molecule was called inactive in [6], in [7], in [8] and in assay [9].

In general, AC50 refers to the concentration giving half of the maximal activity seen.
